In PubChem BioAssay AID449762 (Southern Research Specialized Biocontainment Screening …, 2010) one finds inhibition data, which are given here for 63 compounds.

Out of some 330,000 compounds screened, about 1,900 (0.58%) were called active. Another 4% or so got no clear call; they are omitted. Cut-off read from the data, not from the text of the source: inconclusive = inhibition above about 70% without an active follow-up result; inactive = below that. A selection follows. Measured potencies and affinities stand elsewhere.

The assay can be described thus: M. tuberculosis growth inhibition, HTS (AID 449762).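 Note: bacterial growth assessed after seven days of incubation.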 Particulars: M. tuberculosis H37Rv growth inhibition, 7H9 media; at 25 µM; active compounds read high.
As a reminder, the inhibition is the change of the read-out against control, counted positive when it falls. Take `O=C(NN=C1CCCC1)c1cccc(O)c1`: the inhibition is -8.1% (inactive).

Consider `CCCNC(=O)CSc1n[nH]c(=O)n1CCc1ccccc1`, for which the inhibition was 7.69% (inactive). Under `CCOC(=O)c1c(NC(=O)CCN2C(=O)c3cccc([N+](=O)[O-])c3C2=O)sc(C(=O)OC(C)C)c1C` stands 3.56% (inactive); under `CCOc1ccc(NC(=O)CC2CC(C)(C)OC2=O)cc1` (stereo not drawn), -2.88% (inactive); under `CCOc1ccc(Nc2nc(-c3cccnc3)cs2)cc1`, 4.09% (inactive).

As to `CC(=O)Nc1ccc(NC(=O)C(C)OC(=O)c2cc(S(=O)(=O)N(C)C)ccc2N2CCCC2)cc1` (stereo not drawn), the inhibition was 1.92% (inactive). Under `Cc1ccc(C2=NC(C)(C)NC2=O)cc1` stands 11.8% (inactive); under `O/N=C/c1ccnc(SCc2ccccc2)n1`, 16.4% (inactive). Under `CSc1nccc(N/N=C/c2ccccc2)n1` stands 0.53% (inactive).

`Clc1ccccc1CNC1CN2CCC1CC2` (stereo not drawn): the inhibition is -2.13% (inactive). The same measure for `CC(CN1CCC(O)CC1)c1ccccc1` (stereo not drawn): -0.24% (inactive); for `FC(F)(F)c1nnc2ccc(N3CCCC3)nn12`: -7.59% (inactive). The same measure for `FC(F)(Cl)c1nnc2ccc(Sc3ccccn3)nn12`: 2.59% (inactive).

`O=C(OCc1c(F)cccc1Cl)c1cnc2ccccc2n1`: the inhibition is 48.8% (inactive). Under `COC(=O)c1cnc2ccccc2n1` stands -3.05% (inactive). For the compound `CC(C)C(NS(=O)(=O)c1cccs1)C(=O)NCCCN1CCCCCC1` (stereo not drawn), the inhibition is -1.69% (inactive). On to `COc1ccc(OCCCC(=O)Nc2ccc(N3CCCCC3)cc2)cc1`, for which the inhibition is -1.89% (inactive). For `CCCc1nnc(NC(=O)CCC(=O)N2CCN(c3nc(C)cc(C)n3)CC2)s1`, the inhibition was 0.06% (inactive). Take `COc1ccc(S(=O)(=O)Cc2ccc(C(=O)NCCCN3CCc4ccccc4C3)o2)cc1`: the inhibition is -0.56% (inactive).

Turning to `COc1cccc(OC)c1OCCCCCc1c(C)n[nH]c1C`, the inhibition was -7.6% (inactive). Under `COc1cccc(OC)c1OCCCCc1c(C)n[nH]c1C` stands 4.51% (inactive); under `COCC(C)NC(=O)Cc1ccc(F)cc1` (stereo not drawn), -4.61% (inactive); under `O=C(NC1CCN(Cc2ccccc2)CC1)c1cccc(S(=O)(=O)Nc2ccc(F)cc2)c1`, 37.8% (inactive). Turning to `COc1ccc(NS(=O)(=O)c2cccc(C(=O)NC3CCN(Cc4ccccc4)CC3)c2)cc1`, the inhibition was 6.7% (inactive). Under `COCc1cc(C)nc(SCc2ccccc2)c1C#N` stands 15.8% (inactive); under `COc1ccc(/C=C/C(=O)Oc2cccc(/C=N/NC(=O)c3cccc(F)c3)c2)cc1`, 7.76% (inactive); under `O=C(Oc1cccc(-n2cnnn2)c1)c1ccccc1Cl`, -11.6% (inactive). Under `CCc1ccccc1NC(=O)c1noc(C(C)C)c1[N+](=O)[O-]` stands 2.17% (inactive); under `Cc1ccc(NC(=O)c2noc(C(C)C)c2[N+](=O)[O-])cc1`, 0.01% (inactive).

As to `COc1ccc(C(C(=O)NC2CCCC2)N(Cc2ccco2)C(=O)c2snc(C(N)=O)c2N)cc1OC` (stereo not drawn), the inhibition is 3.33% (inactive).

In the case of `COc1cccc(/C=N/NC(=O)c2cccc([N+](=O)[O-])c2)c1OS(=O)(=O)c1ccccc1`, the inhibition was -10.3% (inactive). Under `Cc1nc(-c2ccc(NC(=O)C3CC3)cc2)cs1` stands 37.4% (inactive); under `Cc1cc(Nc2cc(N3CCN(C)CC3)nc(Sc3ccc(NC(=O)C4CC4)cc3)n2)n[nH]1`, 3.52% (inactive). In the case of `COc1cccc(NC(=O)Cn2c(=O)n(-c3ccccc3)c(=O)c3oc4ccccc4c32)c1`, the inhibition is -3.21% (inactive). Under `Cc1ccc2c(c1)c1c(n2C)C(C(N)=O)CCC1` (stereo not drawn) stands -14.2% (inactive); under `Cn1c(CNc2nc3ccccc3n2CCN2CCCCC2)nc2ccccc21`, 1.84% (inactive).

As to `c1ccc(Cn2c(CNc3nc4ccccc4n3CCN3CCOCC3)nc3ccccc32)cc1`, the inhibition is 10.7% (inactive). The same measure for `Cc1ccc(C(=O)N/C(=C/c2cccs2)C(=O)NCCCn2ccnc2)cc1`: -0.44% (inactive); for `O=C(NCCCSc1ccccc1)c1cccnc1`: 2.65% (inactive). Under `NC(=O)N/N=C/c1ccc2cccc(OCc3ccccc3)c2n1` stands 12.6% (inactive); under `O=C(Cc1ccccc1)N/N=C/c1ccccn1`, -3.52% (inactive); under `CC(N)(C(=O)O)c1cccc(OCc2cccc(Cl)c2)c1` (stereo not drawn), -9.95% (inactive).

Regarding `CN(C(=O)CSc1nccc(=O)[nH]1)C1CCCCC1`, the inhibition was -5.2% (inactive). The same measure for `CCCn1c(Nc2ccccc2C)nc2ccccc21`: -13.5% (inactive); for `CCCn1c(Nc2ccccc2)nc2ccccc21`: 3.3% (inactive); for `CCN1CCN(Cc2cc(Br)ccc2O)CC1`: -0.17% (inactive). The same measure for `CC(C)CCC(C)NC(=O)CN1C(=O)NC(C)(c2ccc3ccccc3c2)C1=O` (stereo not drawn): -6.81% (inactive). Turning to `COc1ccc(C(=O)OCC(=O)NC2CC2)cc1F`, the inhibition was 2.71% (inactive). Under `CCNC(=S)NCc1ccco1` stands 8.6% (inactive); under `NNC(=S)NCc1ccco1`, -5.28% (inactive); under `CC[C@@H]1CN(C)[C@H]2Cc3c([nH]c4ccccc34)C(=O)C[C@@H]1[C@@H]2C(=O)OC`, -5.83% (inactive). Turning to `COc1ccc(C2CC(c3ccc(Cl)cc3)n3nc(N)nc3N2)cc1` (stereo not drawn), the inhibition was 1.53% (inactive). Under `CCCc1nn2c(=O)c(C(c3cccc(Cl)c3)c3c(O)nc4sc(CCC)nn4c3=O)c(O)nc2s1` stands -6.75% (inactive); under `CCOc1ccc(NC(=O)CCc2nnc3ccc(N4CCN(C)CC4)nn23)cc1`, 1.67% (inactive).

As to `COc1ccc(NC(=O)CCc2nnc3ccc(N4CCC(C)CC4)nn23)cc1`, the inhibition is -0.59% (inactive). The same measure for `O=C1CCCc2c1nc(-c1ccc([N+](=O)[O-])cc1)n2O`: 0.46% (inactive); for `CC(C)CNC(=O)/C(C#N)=C1\N=C(NC(=O)c2ccco2)c2ccccc21`: 12.4% (inactive); for `O=C(Nc1ccc(OC(F)F)c(Cl)c1)Nc1ccc2c(c1)OCO2`: 5.38% (inactive). For the compound `Cc1cc(OC(F)F)ccc1NC(=O)Nc1ccc([N+](=O)[O-])cc1`, the inhibition is 17.3% (inactive). In the case of `Cc1ncc([N+](=O)[O-])n1CC(=O)NC1CCCCCC1`, the inhibition is 0.9% (inactive). The same measure for `O=C(Cc1ccc([N+](=O)[O-])cc1)OCc1c(F)cccc1Cl`: 7.51% (inactive); for `CC(C)N(Cc1ccccc1)CC(O)COc1ccc(S(=O)(=O)N2CCOCC2)cc1Cl` (stereo not drawn): 1.09% (inactive); for `O=c1cc(-c2ccccc2O)nc(-c2ccccc2)[nH]1`: 15.5% (inactive).
